# Several values for one entry are separate records, joined by “and”; a condition that tells them apart may be missing. Equal values may be shown once. Results filed as inconclusive are left out. Activity calls are given as the source filed them. The call rests on the fitted dose curve; in most records, active means well fitted curve in the direction sought with a large enough effect; inconclusive means small, poorly fitted or top-dose-only effect, or another doubt; inactive means no such curve, though single readings can be large; an effect the other way counts as inactive or inconclusive. Where a SMILES comes first, the peptide text is derived from it. Bridges are numbered along the chain shown (N, C = ends). [ ]: non-standard residue; d: D form. hArg = N=C(N)NCCCC[C@H](N)C(=O)O; Mpa = O=C(O)CCS
# Biological target: Cytochrome P450 3A7 (Homo sapiens) (UniProt P24462)
# Experiment: Cytochrome P450 family 3 subfamily A member 7 (CYP3A7) small molecule antagonists: luciferase biochemical qHTS assay (AID 1963596); further: nearly all actives have a fitted effect of over 40% in size
# Conditions: P450-Glo CYP3A7 enzyme luminescence, 1 h; series mostly up to 57.4 µM
# Procedure, shortened: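 Enzyme-substrate mix + cpd (DMSO), 10 min RT; + NADPH regen system, 1 h RT; + luciferin detection reagent, 20 min RT; luminescence read. Proluciferin substrate, P450-Glo format, 1536-well qHTS.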
# On the % scale 0 is the no-effect control and ±100 the full control effect; potency means the concentration at half of the fitted maximal effect.
# Sequence of Cytochrome P450 3A7 (Homo sapiens) (P24462 whole entry, looked up): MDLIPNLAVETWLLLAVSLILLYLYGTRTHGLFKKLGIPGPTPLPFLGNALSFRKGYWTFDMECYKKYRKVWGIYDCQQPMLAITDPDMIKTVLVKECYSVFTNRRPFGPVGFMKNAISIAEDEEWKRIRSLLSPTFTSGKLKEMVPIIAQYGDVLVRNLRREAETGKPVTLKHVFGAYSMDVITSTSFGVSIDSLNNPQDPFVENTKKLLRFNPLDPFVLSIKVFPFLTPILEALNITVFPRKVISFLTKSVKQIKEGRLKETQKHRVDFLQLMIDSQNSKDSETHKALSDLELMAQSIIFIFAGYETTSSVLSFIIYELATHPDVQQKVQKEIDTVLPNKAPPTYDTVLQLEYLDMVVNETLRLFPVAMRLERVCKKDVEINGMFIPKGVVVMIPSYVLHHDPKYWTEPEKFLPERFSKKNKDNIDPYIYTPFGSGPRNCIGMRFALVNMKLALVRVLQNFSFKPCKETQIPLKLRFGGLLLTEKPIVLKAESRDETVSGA
row,SMILES,Potency
1,N#Cc1cccc(-c2c[nH]c3ncnc(N4CCOCC4)c23)c1,inactive
2,O=C(O)Cc1ccc2c(c1)C(=O)c1ccccc1CO2,inactive
3,CN(C)C(=O)Nc1ccc(Cl)c(Cl)c1,inactive
4,Oc1cn2c(n1)Nc1ccc(Cl)c(Cl)c1C2,inactive
5,C[N+]12CCC(CC1)C(OC(=O)C(O)(c1ccccc1)c1ccccc1)C2 (stereo not given),inactive
6,O=C(O)P(=O)(O)O,inactive
7,COc1c(N2C[C@@H]3CCCN[C@@H]3C2)c(F)cc2c(=O)c(C(=O)O)cn(C3CC3)c12,inactive
8,Cc1c(N(C)CS(=O)(=O)O)c(=O)n(-c2ccccc2)n1C,inactive
9,NCCNC(=O)c1ccc(Cl)cn1,inactive
10,CC(C)C(=O)Nc1cccc(C(F)(F)F)c1,inactive
11,O=c1[nH]cnc2nc[nH]c12,inactive
12,C[C@@H]1CCN(C(=O)N2CCCC2)C[C@@H]1N(C)c1ncnc2[nH]ccc12,inactive
13,CCCOC(=O)c1ccccc1,inactive
14,Cl/C(=C\n1cncn1)c1ccc(Cl)cc1Cl,inactive
15,Nc1ccncc1N,inactive
16,CC(=O)OCC(=O)[C@@]1(OC(C)=O)[C@@H](C)C[C@H]2[C@@H]3C[C@H](F)C4=CC(=O)C=C[C@]4(C)[C@@]3(F)[C@@H](O)C[C@@]21C,inactive
17,NC(=O)N[C@@H](CCC(=O)O)C(=O)O,inactive
18,O=C1c2cccc3c2[C@H](CCC3)CN1[C@@H]1CN2CCC1CC2,inactive
19,COC(=O)c1cc(Cl)ccc1NS(=O)(=O)C(F)(F)F,inactive
20,CCCC(=O)O[C@]1(C(=O)COC(=O)CC)CC[C@H]2[C@@H]3CCC4=CC(=O)CC[C@]4(C)[C@H]3[C@@H](O)C[C@@]21C,inactive

row,SMILES,Potency
1,CC1c2ccccc2CN1NC(=O)c1ccc(Cl)c(S(N)(=O)=O)c1 (stereo not given),inactive
2,O=C(c1ccco1)N1CCNCC1,inactive
3,CCOC(=O)C(C#N)=C(c1ccccc1)c1ccccc1,inactive
4,Fc1ccc(C(c2ccc(F)cc2)N2CCNCC2)cc1,inactive
5,CO/N=C(\C(=O)N[C@@H]1C(=O)N2C(C(=O)O)=C(CSc3nc(=O)c(O)nn3C)CS[C@H]12)c1csc(N)n1,inactive
6,NC(=O)c1ncn([C@@H]2O[C@H](CO)[C@@H](O)[C@H]2O)n1,inactive
7,CC(=O)c1cc2ccccc2s1,inactive
8,COP(=O)(OC)OC(c1ccc(Cl)cc1)P(=O)(OC)OC (stereo not given),inactive
9,Nc1ccn([C@@H]2O[C@H](CO)[C@@H](O)C2(F)F)c(=O)n1,inactive
10,CN[C@@H](C)C(=O)N[C@H](C(=O)N1CCC[C@H]1c1nc(C(=O)c2ccc(F)cc2)cs1)C1CCCCC1,14.1 µM (active)
11,CC(C)NCC(O)c1ccc2ccccc2c1 (stereo not given),inactive
12,Oc1c(Br)cc(Br)c2cccnc12,inactive
13,NC(=O)CC[C@@H]1NC(=O)[C@H](Cc2ccccc2)NC(=O)[C@H](Cc2ccc(O)cc2)NC(=O)CCSSC[C@@H](C(=O)N2CCC[C@H]2C(=O)N[C@@H](CCCN=C(N)N)C(=O)NCC(N)=O)NC(=O)[C@H](CC(N)=O)NC1=O,inactive
14,Cc1ccc(S(=O)(=O)NC(=O)NC2CCCC2)cc1,inactive
15,Brc1ccccc1-c1ccccc1,inactive
16,C[C@H](CN1CCCC1)C(=O)c1ccc(C(F)(F)F)cc1,inactive
17,NC(=O)[C@@H]1CSSCCC(=O)N[C@@H](CCCCN=C(N)N)C(=O)NCC(=O)N[C@@H](CC(=O)O)C(=O)N[C@@H](Cc2c[nH]c3ccccc23)C(=O)N2CCC[C@H]2C(=O)N1 ([Mpa][hArg]GDWPC-NH2; disulfide 1-7),inactive
18,CC(=O)N[C@H]1[C@H]([C@H](O)[C@H](O)CO)OC(C(=O)O)=C[C@@H]1N=C(N)N,inactive
19,O=C(O)[C@@H]1CSCN1,inactive
20,CCN1CC(CCN2CCOCC2)C(c2ccccc2)(c2ccccc2)C1=O (stereo not given),inactive

# Tested on: not listed separately
# Experiment: Cellular viability qHTS for adrenocortical cancer (ACC) cell line SW-13 (AID 1963989); further: nearly all actives have a fitted effect of over 65% in size;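 on activity (max response): cells grown in serum-free medium with ITS supplement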
# Conditions: SW-13 ACC cells viability, CellTiter-Glo, 48 h; activity (max response): hits give low values
# Procedure, shortened: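 Viability was read as CellTiter-Glo luminescence after 48 h compound treatment (up to 46 uM final) of SW-13 cells grown serum-free; titration curves were fit with a four-parameter logistic model to give IC50 and efficacy.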
SMILES,activity (max response),Potency
N#Cc1cccc(-c2c[nH]c3ncnc(N4CCOCC4)c23)c1,9.94% (inactive),–
O=C(O)Cc1ccc2c(c1)C(=O)c1ccccc1CO2,11.3% (inactive),–
CN(C)C(=O)Nc1ccc(Cl)c(Cl)c1,-2.09% (inactive),–
Oc1cn2c(n1)Nc1ccc(Cl)c(Cl)c1C2,11.3% (inactive),–
C[N+]12CCC(CC1)C(OC(=O)C(O)(c1ccccc1)c1ccccc1)C2 (stereo not given),-2.73% (inactive),–
O=C(O)P(=O)(O)O,10.2% (inactive),–
COc1c(N2C[C@@H]3CCCN[C@@H]3C2)c(F)cc2c(=O)c(C(=O)O)cn(C3CC3)c12,-4.75% (inactive),–
Cc1c(N(C)CS(=O)(=O)O)c(=O)n(-c2ccccc2)n1C,3.83% (inactive),–
NCCNC(=O)c1ccc(Cl)cn1,-2.26% (inactive),–
CC(C)C(=O)Nc1cccc(C(F)(F)F)c1,14.2% (inactive),–
O=c1[nH]cnc2nc[nH]c12,10.3% (inactive),–
C[C@@H]1CCN(C(=O)N2CCCC2)C[C@@H]1N(C)c1ncnc2[nH]ccc12,11.2% (inactive),–
CCCOC(=O)c1ccccc1,11.8% (inactive),–
Cl/C(=C\n1cncn1)c1ccc(Cl)cc1Cl,2.66% (inactive),–
Nc1ccncc1N,-0.994% (inactive),–
CC(=O)OCC(=O)[C@@]1(OC(C)=O)[C@@H](C)C[C@H]2[C@@H]3C[C@H](F)C4=CC(=O)C=C[C@]4(C)[C@@]3(F)[C@@H](O)C[C@@]21C,3.57% (inactive),–
NC(=O)N[C@@H](CCC(=O)O)C(=O)O,9.08% (inactive),–
O=C1c2cccc3c2[C@H](CCC3)CN1[C@@H]1CN2CCC1CC2,-4.45% (inactive),–
COC(=O)c1cc(Cl)ccc1NS(=O)(=O)C(F)(F)F,-0.552% (inactive),–
CCCC(=O)O[C@]1(C(=O)COC(=O)CC)CC[C@H]2[C@@H]3CCC4=CC(=O)CC[C@]4(C)[C@H]3[C@@H](O)C[C@@]21C,8.42% (inactive),–

SMILES,activity (max response),Potency
CC1c2ccccc2CN1NC(=O)c1ccc(Cl)c(S(N)(=O)=O)c1 (stereo not given),-11.8% (inactive),–
O=C(c1ccco1)N1CCNCC1,-4.62% (inactive),–
CCOC(=O)C(C#N)=C(c1ccccc1)c1ccccc1,-5.89% (inactive),–
Fc1ccc(C(c2ccc(F)cc2)N2CCNCC2)cc1,4.07% (inactive),–
CO/N=C(\C(=O)N[C@@H]1C(=O)N2C(C(=O)O)=C(CSc3nc(=O)c(O)nn3C)CS[C@H]12)c1csc(N)n1,16.1% (inactive),–
NC(=O)c1ncn([C@@H]2O[C@H](CO)[C@@H](O)[C@H]2O)n1,-0.314% (inactive) and -2.41% (inactive),–
CC(=O)c1cc2ccccc2s1,15.3% (inactive),–
COP(=O)(OC)OC(c1ccc(Cl)cc1)P(=O)(OC)OC (stereo not given),-0.893% (inactive),–
Nc1ccn([C@@H]2O[C@H](CO)[C@@H](O)C2(F)F)c(=O)n1,-35% (inactive) and -42.2% (inactive),–
CN[C@@H](C)C(=O)N[C@H](C(=O)N1CCC[C@H]1c1nc(C(=O)c2ccc(F)cc2)cs1)C1CCCCC1,-7.41% (inactive),–
CC(C)NCC(O)c1ccc2ccccc2c1 (stereo not given),8.99% (inactive),–
Oc1c(Br)cc(Br)c2cccnc12,–,4.61 µM (active)
NC(=O)CC[C@@H]1NC(=O)[C@H](Cc2ccccc2)NC(=O)[C@H](Cc2ccc(O)cc2)NC(=O)CCSSC[C@@H](C(=O)N2CCC[C@H]2C(=O)N[C@@H](CCCN=C(N)N)C(=O)NCC(N)=O)NC(=O)[C@H](CC(N)=O)NC1=O,-1.25% (inactive),–
Cc1ccc(S(=O)(=O)NC(=O)NC2CCCC2)cc1,10.7% (inactive),–
Brc1ccccc1-c1ccccc1,7.98% (inactive),–
C[C@H](CN1CCCC1)C(=O)c1ccc(C(F)(F)F)cc1,-1.72% (inactive),–
NC(=O)[C@@H]1CSSCCC(=O)N[C@@H](CCCCN=C(N)N)C(=O)NCC(=O)N[C@@H](CC(=O)O)C(=O)N[C@@H](Cc2c[nH]c3ccccc23)C(=O)N2CCC[C@H]2C(=O)N1 ([Mpa][hArg]GDWPC-NH2; disulfide 1-7),17.5% (inactive),–
CC(=O)N[C@H]1[C@H]([C@H](O)[C@H](O)CO)OC(C(=O)O)=C[C@@H]1N=C(N)N,-7.79% (inactive),–
O=C(O)[C@@H]1CSCN1,-7.21% (inactive),–
CCN1CC(CCN2CCOCC2)C(c2ccccc2)(c2ccccc2)C1=O (stereo not given),1.41% (inactive),–
